Assay results from PubChem BioAssay AID2567 (National Center for Advancing Translational Sciences (NCATS), 2010).
Results filed as inconclusive are left out. A call without a number means that no potency is given here. Activity calls are given as the source filed them. Calls come from the whole dose curve; as a rule, active = well fitted antagonist curve with a large enough effect in the main read-out, with a control signal flat; inconclusive = small, poorly fitted or top-dose-only effect; inactive = no such curve, though single readings can be large or run the other way.

Biological target: Neuropeptide S receptor (Homo sapiens) (UniProt Q6W5P4)
Sequence (Q6W5P4 whole entry, looked up): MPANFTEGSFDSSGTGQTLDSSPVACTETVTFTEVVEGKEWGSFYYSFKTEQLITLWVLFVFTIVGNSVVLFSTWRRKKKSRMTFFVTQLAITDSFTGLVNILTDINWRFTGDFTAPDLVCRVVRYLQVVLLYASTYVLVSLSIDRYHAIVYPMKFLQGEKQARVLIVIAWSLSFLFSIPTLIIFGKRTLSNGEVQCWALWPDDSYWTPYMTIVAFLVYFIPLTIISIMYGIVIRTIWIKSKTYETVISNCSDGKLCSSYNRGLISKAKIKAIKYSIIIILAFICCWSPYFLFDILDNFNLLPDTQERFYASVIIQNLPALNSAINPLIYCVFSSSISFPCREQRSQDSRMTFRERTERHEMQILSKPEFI
Test: Confirmation Concentration-Response Assay for Antagonists of the Neuropeptide S Receptor: Calcium Signal Transduction, SAR for Probe
Settings: CHO-NPSR cells, NPS-induced calcium fluorescence, FDSS; series mostly up to 19.3 µM
Outline: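 Calcium flux was measured by kinetic fluorescence in dye-loaded CHO-NPSR cells, first after compound addition (210 s), then after NPS challenge (60 nM in stimulation reagent, 140 s). Hill-equation fitting gave AC50.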

SMILES | Potency
COc1ccc(C2c3c(nc(C)[nH]c3=O)Oc3ccc4ccccc4c32)cc1OC (stereo unspecified) | inactive
COc1ccc(C(=O)N(Cc2ccco2)Cc2cccs2)c(O)c1 | inactive
Cc1c(P(=S)(c2ccccc2)c2ccccc2)c2ccccc2n1C(=O)Cc1ccccc1 | inactive
COc1ccc(C2c3c(n(CCc4ccccc4)cnc3=N)Oc3ccc4ccccc4c32)cc1OC (stereo unspecified) | inactive
COc1cccc(C2c3c(ncn(-c4ccc(C(C)(C)C)cc4)c3=N)Oc3ccc4ccccc4c32)c1 (stereo unspecified) | 5.52 µM (active)
Oc1ccc(N=Nc2nccs2)c(O)c1 | inactive
Cc1nn(C)cc1/C=N/NC(=S)Nc1ccccc1 | inactive
COc1ccc(C2c3c(nc(Cc4ccccc4)[nH]c3=O)Oc3ccc4ccccc4c32)cc1OC (stereo unspecified) | inactive
COc1cccc(C2c3c(ncn(-c4ccccc4-c4ccccc4)c3=N)Oc3ccc4ccccc4c32)c1 (stereo unspecified) | inactive
O=P(c1ccccc1)(c1ccccc1)c1cnc2ccccn12 | inactive
Cc1ccc(Nc2cc(C)nn2-c2nc(C)cc(C)n2)cc1 | inactive
COc1cccc(C2c3c(ncn(-c4cccc(OC)c4)c3=N)Oc3ccc4ccccc4c32)c1 (stereo unspecified) | 5.52 µM (active)
Cc1c(P(=S)(c2ccccc2)c2ccccc2)[n+]2ccccc2n1CC(=O)c1ccccc1 | 2.76 µM (active)
Cc1c(P(=S)(c2ccccc2)c2ccccc2)c2ccccc2n1C/C=C/c1ccccc1 | inactive
C(=N\Nc1nc(-c2ccccn2)nc2ccccc12)/c1ccccc1 | inactive
COc1cccc(C2c3c(ncn(-c4ccc(C#N)cc4)c3=N)Oc3ccc4ccccc4c32)c1 (stereo unspecified) | 5.52 µM (active)
COc1cccc(C2c3c(ncn(-c4cccc(C)c4)c3=N)Oc3ccc4ccccc4c32)c1 (stereo unspecified) | 4.38 µM (active)
COc1cccc(C2c3c(ncn(-c4ccncc4)c3=N)Oc3ccc4ccccc4c32)c1 (stereo unspecified) | 4.38 µM (active)
C/C(=N\NC(=S)NC1CCCCC1)c1c(F)cccc1F | inactive
COc1cccc(C2c3c(ncn(-c4cccnc4)c3=N)Oc3ccc4ccccc4c32)c1 (stereo unspecified) | 2.76 µM (active)
COc1cccc(C2c3c(ncn(-c4ccccc4C#N)c3=N)Oc3ccc4ccccc4c32)c1 (stereo unspecified) | 4.38 µM (active)
